Screening data deposited in PubChem by National Center for Advancing Translational Sciences (NCATS).
Most compounds without a hit are left out; they make up all but 10% or so of the library.
VDR inhibitor: Inhibitors of the vitamin D receptor (VDR): qHTS. Potency, µM, usual class: inhibitors. AID 504847, 2011. Vitamin D3 receptor (Homo sapiens), P11473. VDR-SRC2-3 peptide fluorescence polarization, 2 h. 400,000 tested, 0.93% active
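VDR–SRC2-3 interaction, FP format. Cmpds 23 nl via pintool, brief spin, 2 h ambient incubation.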
CCT modulator: High-Throughput Screening for Modulators of Cytosolic Chaperonin Activity; AID 651819, 2012; activity change, % (test concentration not listed), hits read low; purified chaperonin ATPase assay, HTRF ADP detection, 30 min; 360,000 tested, 0.3% active; in the data active = activity change below about -30%
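Nucleotide hydrolysis assay: TRiC at 20–40 nM final (set by batch activity) with 10 uM ATP, 30 min at 37 °C, in presence of 76 uM compound. Detection by competitive ADP HTRF, 30 min ambient.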
MmCpn inh: Inhibitors of TCP-1 ring complex (TRiC) of Methanococcus maripaludis (MmCpn): qHTS; Chaperonin Mm-Cpn (Methanococcus maripaludis); purified Mm-Cpn ATPase, ADP Transcreener TR-FRET; Potency, µM (series often up to 76.9 µM), actives largely listed as inhibitors; 330,000 tested, 0.031% active; AID 504842, 2011; note: nearly all actives have a fitted effect of over 80% in size
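Measured: ADP formation by purified Mm-CPN. Conditions: 25 nM protein, 10 uM ATP, Tris pH 7.4 with Mg2+, K+ and DTT, 37°C for 30 min. Detection: Transcreener HTRF after 30 min at room temperature.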
PLK1 PBD inh: qHTS for Inhibitors of PLK1-PDB (polo-like kinase 1 - polo-box domain): Primary Screen. Plk1 PBD binding of FITC phosphopeptide, fluorescence polarization. Potency, µM, hits mostly inhibitors. 360,000 tested, 2.8% active; note: series mostly up to about 57 µM; nearly all actives have a fitted effect of over 65% in size
G9a inh: qHTS Assay for Inhibitors of Histone Lysine Methyltransferase G9a; G9a H3K9 monomethylation, AlphaScreen, 2 h; Potency, µM (highest dose often 102 µM), most hits filed as inhibitors; 350,000 tested, 8.8% active; AID 504332, 2011; note: nearly all actives have a fitted effect of over 75% in size
Target sequence (Q96KQ7 913-1193 limits assumed): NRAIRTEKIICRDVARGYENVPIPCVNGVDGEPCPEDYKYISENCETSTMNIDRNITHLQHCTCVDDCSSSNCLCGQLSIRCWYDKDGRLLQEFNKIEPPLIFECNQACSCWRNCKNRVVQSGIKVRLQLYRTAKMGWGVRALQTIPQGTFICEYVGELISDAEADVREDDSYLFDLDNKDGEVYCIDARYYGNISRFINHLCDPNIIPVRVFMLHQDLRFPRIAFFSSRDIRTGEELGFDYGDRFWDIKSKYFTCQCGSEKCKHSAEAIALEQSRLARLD
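Readings reflect AlphaScreen signal from monomethyl-H3K9 antibody detection. HMT at 20 nM; substrate b-H3K9 500 nM; cofactor SAM 20 uM; 2 h RT reaction; compounds tested as titrations in qHTS with 15 min preincubation.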
Sfp inh: qHTS Assay for Inhibitors of Bacillus subtilis Sfp phosphopantetheinyl transferase (PPTase) | Biochemical Sfp PPTase activity, qHTS | Potency, µM, usual class: inhibitors | 310,000 tested, 3.5% active | 4'-phosphopantetheinyl transferase ffp (Bacillus subtilis), Q9F4F7;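 note: the enzyme is Sfp with the accession as filed and its product quenches rhodamine fluorescence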
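With Hepes-Na pH 7.6 buffer containing 10 mM MgCl2, Sfp (15 nM) modified BHQ-2-YbbR (12.5 uM) using rhodamine-CoA (5 uM). Two reads 30 minutes apart at 525/598 nm yielded each well's rate.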
A number is an active result; [ ] = dose if it differs, or a comment. Unless noted, calls come from the whole dose curve; as a rule, active = well fitted curve in the direction sought with a large enough effect; inconclusive = small, poorly fitted or top-dose-only effect, or another doubt; inactive = no such curve, though single readings can be large; an effect the other way counts as inactive or inconclusive.

For CN(CCc1ccccn1)C1CCCN(S(=O)(=O)c2ccc(F)c(Cl)c2)C1 (configuration not stated) the results were VDR inhibitor inactive, CCT modulator inactive, MmCpn inh inactive, PLK1 PBD inh inactive and Sfp inh inactive.
For COc1ccccc1-n1nnnc1SCC(=O)NCC1CCCO1 (configuration not stated) the results were VDR inhibitor inactive, CCT modulator inactive, MmCpn inh inactive, PLK1 PBD inh inactive and G9a inh 56µM.
For CCOc1ccc(N2C(=O)C3Sc4[nH]c(=O)sc4C(c4ccc(OC)c(OC)c4)C3C2=O)cc1 (configuration not stated) the results were VDR inhibitor inactive, CCT modulator inactive, MmCpn inh inactive, PLK1 PBD inh inactive, G9a inh inconclusive and Sfp inh inactive.
CC1=C(Nc2ccc(C(=O)O)cc2)C(=O)c2ccccc2C1=O was read as VDR inhibitor inactive, CCT modulator inactive, MmCpn inh inconclusive, PLK1 PBD inh inconclusive, G9a inh inconclusive and Sfp inh inactive.
CCN(CC)C(=O)CC(c1ccc(OC)cc1)c1c(OC)cc(OC)c2c(-c3ccccc3)cc(=O)oc12 (configuration not stated) was read as VDR inhibitor inactive and Sfp inh inactive.
COc1ccc(-n2c(N)c(C(=O)NCC3CCCO3)sc2=S)cc1 (configuration not stated) was read as VDR inhibitor inactive, CCT modulator inactive, MmCpn inh inactive, PLK1 PBD inh inactive, G9a inh inactive and Sfp inh inactive.
Cc1c(C(=O)Nc2ccncc2)sc2nc(-c3ccc(F)cc3)cn12 was read as VDR inhibitor inactive, CCT modulator inactive, MmCpn inh inactive, PLK1 PBD inh inactive, G9a inh 39.8µM and Sfp inh inactive.
O=c1[nH]cc(S(=O)(=O)c2ccccc2)[nH]1 was read as VDR inhibitor inactive, CCT modulator inactive, MmCpn inh inactive, PLK1 PBD inh 30µM, G9a inh inactive and Sfp inh inactive.
`CCOC(=S)SCC(=O)Nc1nc(C)c(C)s1` gave VDR inhibitor inconclusive, CCT modulator inactive, MmCpn inh inactive, PLK1 PBD inh inconclusive, G9a inh inactive[12.7 µM] and Sfp inh 56µM.
For Cc1cccc(C(=O)N/N=C/c2ccc[nH]2)c1 the results were VDR inhibitor inconclusive, CCT modulator inactive, MmCpn inh inactive, PLK1 PBD inh inactive, G9a inh inactive and Sfp inh inactive.
Cc1nc2ccc(NC(=S)N3CCN(c4ccccn4)CC3)cc2nc1C was read as VDR inhibitor inactive, CCT modulator inactive, MmCpn inh inactive, PLK1 PBD inh inactive, G9a inh inactive and Sfp inh inactive.
`CCOc1ccc(N2CC(NC(=O)C(=O)c3c[nH]c4ccccc34)CC2=O)cc1` (configuration not stated) gave VDR inhibitor inactive and G9a inh inactive.
`CN(CCCOc1ccccc1Br)Cc1ccccc1` gave VDR inhibitor inactive, CCT modulator inactive, MmCpn inh inactive, PLK1 PBD inh inactive, G9a inh inactive and Sfp inh inactive.
Screening CCc1ccccc1NC(=S)N1CCNC(=O)C1CC(=O)OC (configuration not stated) returned VDR inhibitor inactive, CCT modulator inactive, MmCpn inh inactive, PLK1 PBD inh 21µM, G9a inh inactive and Sfp inh inactive.
`Cc1ccc2nc(SCC(=O)NNC(=O)c3ccccc3)[nH]c2c1` gave VDR inhibitor inactive, CCT modulator inactive, MmCpn inh inactive, PLK1 PBD inh inactive, G9a inh 25.1µM and Sfp inh inactive.
For Cc1ccc2[nH]c(CSc3nnc(NC(=O)COc4ccccc4)s3)cc(=O)c2c1 the results were VDR inhibitor inactive and G9a inh inactive.
`CCOc1ccc(-n2cc(C(=O)Nc3ccccc3OCC)c3cc(OC)c(OC)cc3c2=O)cc1` gave VDR inhibitor inactive and G9a inh inactive.
COc1ccccc1Nc1nnc(SCC(=O)c2c(N)n(C3CC3)c(=O)[nH]c2=O)s1 was read as VDR inhibitor inactive, CCT modulator inactive, MmCpn inh inactive and PLK1 PBD inh inactive.
`C=C(c1ccc(C(=O)O)cc1)c1cc2c(cc1C)C(C)(C)CCC2(C)C` gave VDR inhibitor inconclusive, G9a inh inactive[12.7 µM] and Sfp inh inactive.
Screening Cc1cc(C)c(NC(=O)C[C@H](CC(=O)O)c2cccc3ccccc23)c(C(=O)N2CCC3(CCCC3)CC2)c1 returned VDR inhibitor inconclusive, G9a inh inactive[12.7 µM] and Sfp inh inactive.
For N#CC1(NC(=O)COc2cccnc2[N+](=O)[O-])CCCCC1 the results were VDR inhibitor inactive, CCT modulator -38, MmCpn inh inactive, PLK1 PBD inh inactive and G9a inh inactive[12.7 µM].
`Cc1csc(NC(=O)CSc2ccc([N+](=O)[O-])cn2)n1` gave VDR inhibitor inactive, CCT modulator inactive, MmCpn inh inactive, PLK1 PBD inh inactive, G9a inh 50µM and Sfp inh inactive.
`CCCCn1c(-c2ccc(S(=O)(=O)N3CCOCC3)cc2)csc1=Nc1ccccc1` gave VDR inhibitor inactive and G9a inh 5.6µM.
`CCOC(=O)C1=C(N)Oc2cc(C)n(C)c(=O)c2C1c1ccncc1` (configuration not stated) gave VDR inhibitor inactive, CCT modulator inactive, MmCpn inh inactive, PLK1 PBD inh inactive, G9a inh 50µM and Sfp inh inactive.
CCN(C(=O)CN1CCN(C)CC1)c1cccc2ccccc12 was read as VDR inhibitor inactive, CCT modulator inactive, MmCpn inh inactive, PLK1 PBD inh inactive, G9a inh 1.78µM and Sfp inh inactive.
`Cc1noc(NS(=O)(=O)c2ccc(NC(=O)c3cc(-c4ccccc4Cl)nc4ccccc34)cc2)c1C` gave VDR inhibitor inactive, CCT modulator inactive, MmCpn inh inactive, PLK1 PBD inh 38µM, G9a inh inconclusive and Sfp inh inactive.
Screening O=C(O)CCCn1cc(NC(=O)COc2ccccc2)cn1 returned VDR inhibitor inactive, CCT modulator inactive, MmCpn inh inactive, PLK1 PBD inh inactive and Sfp inh inactive.
For COc1ccccc1N1CCN(C2CCCN(S(=O)(=O)c3cccc(Cl)c3)C2)CC1 (configuration not stated) the results were VDR inhibitor inactive, CCT modulator inactive, MmCpn inh inactive, PLK1 PBD inh inactive, G9a inh inconclusive and Sfp inh inactive.
